Results filed as inconclusive are left out. The source made the active and inactive calls. The call rests on the fitted dose curve; in most records, active means well fitted inhibition curve with a large enough effect; inconclusive means small, poorly fitted or top-dose-only effect; inactive means flat fitted curve, though single readings scatter.

The nature of this assay: qHTS for characterization and localization of zebrafish homologs of the human ABCB1 multidrug transporter: empty vector transfected cells. The conditions noted are these: empty vector transfected control cells, CellTiter-Glo luminescence viability, 72 h; series mostly up to 46.1 µM. In outline:
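About 90 known P-gp substrates were titrated onto four cell lines: vector control, MDR-19 (human P-gp) and zebrafish Abcb4 or Abcb5 transfectants. After 72 h, ATP luminescence (CellTiter-Glo) gave curves; cytotoxic required AC50 < 10 uM, >50% response and inhibitory curve class.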
Background: Quantitative high-throughput screening tests each substance at several concentrations.
Turning to `NC(=O)Nc1cc(-c2ccc(CN3CCOCC3)c(F)c2)sc1C(=O)N[C@H]1CCCNC1`, the Potency is 469 nM (active).
On to `COc1cccc2c1C(=O)c1c(O)c3c(c(O)c1C2=O)C[C@@](O)(C(=O)CO)C[C@H]3O[C@H]1C[C@H](N)[C@@H](O)[C@H](C)O1`, for which the Potency was 105 nM (active).
To `C[C@@H]1O[C@@H](O[C@H]2[C@@H](OC(=O)[C@]34CCC(C)(C)CC3C3=CCC5[C@@]6(C)C[C@H](O)[C@H](O[C@@H]7O[C@H](CO)[C@@H](O)[C@H](O)[C@H]7O[C@@H]7OC[C@@H](O)[C@H](O)[C@H]7O)[C@@](C)(C(=O)O)C6CC[C@@]5(C)[C@]3(C)CC4)OC[C@H](O)[C@@H]2O)[C@H](O)[C@H](O)[C@H]1O[C@@H]1OC[C@@H](O)[C@H](O)[C@H]1O` (stereo partly drawn) belongs 1980 nM (active); to `C#Cc1cccc(Nc2ncnc3cc(OC)c(OCCCCCCC(=O)NO)cc23)c1`, 2960 nM (active).
To `CCCCc1nc2cc(C=CC(=O)NO)ccc2n1CCN(CC)CC` belongs 3320 nM (active); to `CCn1nnc2c(N3CCOCC3)nc(-c3ccc(NC(=O)Nc4ccc(C(=O)N5CCN(C)CC5)cc4)cc3)nc21`, 332 nM (active); to `CC(=O)O[C@@H]1C[C@H](O)[C@@]23CO[C@@H](O)C1(C)[C@@H]2C[C@@H](O)[C@]1(C)[C@@H]3C(=O)[C@H](OC(C)=O)[C@@]2(C)[C@H](c3ccoc3)C[C@H]3O[C@]321`, 93.5 nM (active).
For the molecule `CN(C)c1ccc(C(=C2C=CC(=[N+](C)C)C=C2)c2ccc(N(C)C)cc2)cc1`, the Potency is 590 nM (active).

For the origin of these results see PubChem BioAssay AID1508637 (National Center for Advancing Translational Sciences (NCATS), 2021).
